We go through 26 compounds from PubChem BioAssay (Tox21).

The structures appear in SMILES notation. Where “and” joins values, the source holds several entries; their conditions need not be identical. Equal entries are not always repeated. Inconclusive results are not listed. Unmarked numbers belong to inactive results. Calls of active or inactive are those of the source. The call rests on the fitted dose curve; in most records, active means well fitted cell-killing curve with a large enough effect in the repeat runs; inconclusive means weak or mixed curves, or effect the other way; inactive means flat fitted curve, though single readings scatter.
Further: nearly all actives have a fitted effect of over 50% in size.
On the % scale 0 is the no-effect control and ±100 the full control effect; potency means the concentration at half of the fitted maximal effect.

The nature of one assay: qHTS RealTime-Glo MT Cell Viability Assay in HEK293 cells - 24 hour (AID 1224886). On activity change, negative = cytotoxicity: top concentration of the series differs between compounds. Particulars: RealTime-Glo luminescence; series mostly up to 76.8 µM; activity change, negative = cytotoxicity: at the top concentration. The essentials: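 Cells + reagent dispensed (600 cells/well, HEK293) → 5 h at 37 C/5% CO2 → 23 nL compound in DMSO pinned → 40 h at 37 C → luminescence read at 0, 8, 16, 24, 32, 40 h.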
(Quantitative high-throughput screening tests each substance at several concentrations.)
Consider `CCCN(CCC)CCc1c[nH]c2ccccc12`, for which the “activity change, negative = cytotoxicity” value was -14.5%.
As for `CC1CCC(C(C)C)C(OC(=O)c2ccccc2N)C1` (stereo not given), the Potency is 34.2 µM (active).
On to `N#Cc1c(-c2ccc(Cl)cc2)[nH]c(C(F)(F)F)c1Br`, for which the Potency was 1.1 µM (active).
As for `ClC1=C(Cl)C2(Cl)C3C(Cl)C(Cl)CC3C1(Cl)C2(Cl)Cl` (stereo not given), the Potency was 48.8 µM (active).
On to `CC(C)(C)C(O)C(Oc1ccc(-c2ccccc2)cc1)n1cncn1` (stereo not given), for which the Potency was 43.6 µM (active).
Same read-out and setting: next, `CCC(C)c1cc([N+](=O)[O-])cc([N+](=O)[O-])c1OC(=O)C=C(C)C` (stereo not given): 38.9 µM (active); `COc1cccc2c1C(=O)c1c(O)c3c(c(O)c1C2=O)C[C@@](O)(C(=O)CO)CC3OC1CC(N2CCOC(OC)C2)C(O)C(C)O1` (stereo not given in full): 0.0535 µM (active).
Take `CCOP(=S)(OCC)OC(Cl)C(Cl)(Cl)Cl` (stereo not given): the “activity change, negative = cytotoxicity” value is -5.52%.
Turning to `Clc1ccc(CO/N=C(\Cn2ccnc2)c2ccc(Cl)cc2Cl)c(Cl)c1`, the Potency was 21.3 µM (active).
With `CC(=O)/C=C/c1ccc2c(c1)OCO2`, the “activity change, negative = cytotoxicity” value is -9.77%.
For the compound `O=[N+]([O-])c1cc(Cl)ccc1Cl`, the “activity change, negative = cytotoxicity” value is -1.01%.
Consider `CCCCCCCCc1ccc(O)cc1`, for which the Potency is 4.93 µM (active).
As to `Cc1cc(C(C)(C)c2cc(C)c(O)c(C)c2)cc(C)c1O`, the Potency is 21.2 µM (active).
Take `C[C@]12CC[C@@H]3c4ccc(OC(=O)N(CCCl)CCCl)cc4CC[C@H]3[C@@H]1CC[C@@H]2O`: the “activity change, negative = cytotoxicity” value is -0.722% [at 35.3 µM].
Take `CC(=O)c1cc(C(C)(C)C)cc2c1CCC2(C)C`: the “activity change, negative = cytotoxicity” value was -22.1%.

The next assay is described as follows: qHTS RealTime-Glo MT Cell Viability Assay in HEK293 cells - 8 hour (AID 1224887). On activity change, negative = cytotoxicity: top concentration of the series differs between compounds. The settings on record: RealTime-Glo luminescence; series mostly up to 76.8 µM; activity change, negative = cytotoxicity: at the top concentration. The essentials: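 Viable HEK293 cells reduce a cell-permeant prosubstrate; the product diffuses out and is consumed by NanoLuc in the medium to give light. Compounds went in after a 5 h incubation and plates were read over the treatment course.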
Turning to `CSCCCN=C=S`, the “activity change, negative = cytotoxicity” value was -31.3%.
As to `CC(C)(C)c1ccc(CSc2cnn(C(C)(C)C)c(=O)c2Cl)cc1`, the Potency is 7.76 µM (active).
Take `C=CCC1=C(C)C(OC(=O)C2C(C=C(C)C)C2(C)C)CC1=O` (stereo not given): the Potency was 23.2 µM (active).
Consider `O=[N+]([O-])c1c2ccccc2cc2ccccc12`, for which the “activity change, negative = cytotoxicity” value is -12.3%.
`CCCN(CCC)CCc1c[nH]c2ccccc12`: the “activity change, negative = cytotoxicity” value was -11.1%.
Regarding `CC1CCC(C(C)C)C(OC(=O)c2ccccc2N)C1` (stereo not given), the Potency was 34.2 µM (active).
Take `ClC1=C(Cl)C2(Cl)C3C(Cl)C(Cl)CC3C1(Cl)C2(Cl)Cl` (stereo not given): the Potency was 48.8 µM (active) and 49 µM (active).
With `CCC(C)c1cc([N+](=O)[O-])cc([N+](=O)[O-])c1OC(=O)C=C(C)C` (stereo not given), the Potency was 49 µM (active).
For `[Cl][Sb]([Cl])[Cl]`, the “activity change, negative = cytotoxicity” value was -0.784%.
Still for that read-out and setting: next, `CCOP(=S)(OCC)OC(Cl)C(Cl)(Cl)Cl` (stereo not given): -7.5%.
In the case of `Clc1ccc(CO/N=C(\Cn2ccnc2)c2ccc(Cl)cc2Cl)c(Cl)c1`, the Potency is 19 µM (active).
For the compound `CC(C)CC(C)Nc1ccc(Nc2ccccc2)cc1` (stereo not given), the Potency is 19.2 µM (active).
Turning to `O=[N+]([O-])c1cc(Cl)ccc1Cl`, the “activity change, negative = cytotoxicity” value is -7.75%.
As to `ClC1=C(Cl)C2(Cl)C3C(Cl)C=CC3C1(Cl)C2(Cl)Cl` (stereo not given), the Potency is 43.8 µM (active) and 43.6 µM (active).
Regarding `CCCCCCCCc1ccc(O)cc1`, the Potency was 6.76 µM (active).
Take `CC[C@H](C)[C@H]1O[C@]2(C=C[C@@H]1C)C[C@@H]1C[C@@H](C/C=C(\C)[C@@H](O[C@H]3C[C@H](OC)[C@@H](O[C@H]4C[C@H](OC)[C@@H](O)[C@H](C)O4)[C@H](C)O3)[C@@H](C)/C=C/C=C3\CO[C@@H]4[C@H](O)C(C)=C[C@@H](C(=O)O1)[C@]34O)O2`: the “activity change, negative = cytotoxicity” value is -21.2% [at 35.3 µM].
Same read-out and setting: under `C[C@]12CC[C@@H]3c4ccc(OC(=O)N(CCCl)CCCl)cc4CC[C@H]3[C@@H]1CC[C@@H]2O` stands 7.67% [at 35.3 µM].
In the case of `ClC1=C(Cl)[C@]2(Cl)[C@@H]3[C@@H]4C[C@@H]([C@H]5O[C@@H]45)[C@@H]3[C@@]1(Cl)C2(Cl)Cl`, the Potency was 38.9 µM (active).
For the compound `Oc1cc(Cl)c(Cl)c(Cl)c1`, the “activity change, negative = cytotoxicity” value was -19.8%.
For `CCCCOCN(C(=O)CCl)c1c(CC)cccc1CC`, the “activity change, negative = cytotoxicity” value was -17.2%.
